Test results reported in PubChem BioAssay.
The source made the active and inactive calls. Unless noted, the rule behind the calls is not given here.

Experiments:
[1] = compounds binding Alexa647 anti-His antibody – biochemical, small-molecule microarray, 635 nm fluorescence, artefact control for SMM control protein annotation, primary screen (AID 1128); conditions: higher = more signal;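 note: score merges feature fluorescence with signal-to-noise for each printed compound spot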
[2] = test system: Human papillomavirus type 1a E7 protein (residues 1-88); experiment: HPV1a E7 small-molecule binders, primary screen, biochemical, small-molecule microarray, residues 1-88, 635 nm (AID 1129); conditions: small-molecule microarray binding, fluorescence 635 nm; higher = more signal
[3] = target: Focal adhesion kinase 1 (Homo sapiens) (UniProt Q05397); experiment: PTK2 protein binding on printed compound slides – biochemical, small-molecule microarray, 635/667 nm fluorescence, BSA, DTT, primary screen (AID 1130); conditions: 635 nm fluorescence, higher = more signal;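 note: composite of spot emission at 667 nm and signal to noise over triplicate slides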
[4] = test system: Fibrinogen (Alexa647-labelled); experiment: Alexa647-fibrinogen binding to printed small molecules – biochemical, small-molecule microarray, 635/667 nm fluorescence, artefact control for SMM control-protein annotation, profiling panel (AID 1131); conditions: fibrinogen-A647 binding fluorescence, higher = more signal;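 note: z-score merges 667 nm fluorescence with per-spot signal-to-noise over triplicate slides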
[5] = target: Follistatin (Homo sapiens) (UniProt P19883); experiment: FST protein binding to printed compounds – biochemical, small-molecule microarray, 635/667 nm fluorescence, primary screen (AID 1132); conditions: 635 nm fluorescence, higher = more signal
[6] = target: Fibroblast growth factor 2 (Homo sapiens) (UniProt P09038); experiment: basic fibroblast growth factor binding to printed compounds – biochemical, small-molecule microarray, 635/667 nm fluorescence, primary screen (AID 1133); conditions: FGF2, fluorescence 635/667, higher = more signal
[7] = JC-1 mitochondrial potential readout, lung cancer cells – cell-based, A549, JC-1 fluorescence, basal, 24 h, 100 nL, profiling panel (AID 1138); conditions: higher = more signal;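 note: A549 lung adenocarcinoma cells under basal conditions with no added stimulus; test concentration not given here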
Lefty1 = Lefty1 protein binding to printed compounds – biochemical, small-molecule microarray, 635/667 nm fluorescence, primary screen (AID 1139); conditions: fluorescence 635/667, higher = more signal
[8] = test system: wheat germ agglutinin (Triticum aestivum), Alexa647-labelled; experiment: Alexa647-WGA lectin binding to printed small molecules – biochemical, small-molecule microarray, 635/667 nm fluorescence, artefact control for SMM control-protein annotation, profiling panel (AID 1140); conditions: WGA-A647 binding, 635 nm fluorescence, higher = more signal;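 note: score merges 667 nm feature emission with signal to noise over triplicate slides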
[9] = target: Luciferin 4-monooxygenase (Photinus pyralis) (UniProt P08659); experiment: inhibition of purified Photinus pyralis luciferase – biochemical, luminescence, purified enzyme, 2006 set, primary screen (AID 1141); conditions: purified firefly luciferase, SteadyGlo luminescence, 30 min; higher = more signal, called active from +8 up or from −8 down;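 note: cell-free assay with purified firefly luciferase at 100 ng per well in PBS; test concentration not given here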
[10] = test system: Wnt5a (protein binding on small-molecule microarray); experiment: small molecules binding Wnt5a protein – biophysical, small-molecule microarray, 635/667 nm fluorescence, primary screen (AID 1142); conditions: 635 nm fluorescence, higher = more signal;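 note: fluorescence read at 667 nm with signal to noise per printed feature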
[11] = ATP-based viability of Huh7 replicon cells – cell-based, CellTiter-Glo luminescence, basal, 48 h, cytotoxicity control for HCV replication inhibitor project, primary screen (AID 1143); conditions: higher = more signal, called active from +8 up or from −8 down;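 note: Huh7 hepatoma cells carrying a hepatitis C replication reporter with no stimulus; test concentration not given here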
[12] = Pseudomonas biofilm growth suppression – PAO1 strain, BacTiter-Glo luminescence, LB-PBS, primary screen (AID 1144); conditions: P. aeruginosa PAO1 biofilm, 12 h, higher = more signal
[13] = basal CRE-LacZ reporter activity in PC12 – cell-based, unstimulated, primary screen (AID 1145); conditions: no forskolin, luminescence, 4.5 h, higher = more signal, called active from +8 up or from −8 down
[14] = forskolin-driven CRE-LacZ activity in PC12 – cell-based, CRE-LacZ reporter, forskolin-stimulated, primary screen (AID 1146); conditions: luminescence, 4.5 h, higher = more signal, called active from +8 up or from −8 down;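 note: PC12 cells with 6xCRE LacZ reporter stimulated by forskolin 10 µM; beta-galactosidase reporter signal reflecting CREB driven transcription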
[15] = target: Streptavidin (Streptomyces avidinii) (UniProt P22629); experiment: compounds binding control protein streptavidin – biophysical, small-molecule microarray, 635/667 nm fluorescence, artefact control for SMM compound annotation, primary screen (AID 1147); conditions: higher = more signal;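 note: signal reflects streptavidin binding to arrayed compounds as a control protein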
[16] = probe aInhba binding on compound microarray – biochemical, small-molecule microarray, 635/667 nm fluorescence, primary screen (AID 1148); conditions: higher = more signal;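 note: score merges 667nm spot fluorescence with signal-to-noise for antibody binding to printed compounds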
Torsin-1A (Homo sapiens) [17] = target: Torsin-1A (Homo sapiens) (UniProt O14656); experiment: TOR1A wild-type binding on microarray – cell lysate, small-molecule microarray, lysate, 635/667 nm, primary screen (AID 1149); conditions: COS7 hTOR1A-WT lysate, 635 nm fluorescence, higher = more signal
Torsin-1A (Homo sapiens) [18] = target: Torsin-1A (Homo sapiens) (UniProt O14656); experiment: torsin A mutant lysate binding on microarrays – cell lysate, small-molecule microarray, COS7 lysate, 635/667 nm fluorescence, primary screen (AID 1150); conditions: COS7 hTOR1A mutant lysate, 635 nm fluorescence, higher = more signal;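 note: score pools 667 nm emission and signal to noise measuring lysate protein binding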
[19] = test system: Sonic hedgehog protein (Shh); experiment: Sonic hedgehog microarray binding compounds – biochemical, small-molecule microarray, 635/667 nm fluorescence, primary screen (AID 1151); conditions: 635 nm fluorescence, higher = more signal;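 note: Shh protein binding to compounds spotted on small-molecule microarray slides; score combines spot fluorescence intensity with signal-to-noise across triplicate slides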

Focal adhesion kinase 1 (Homo sapiens), sequence (Q05397 whole entry, looked up): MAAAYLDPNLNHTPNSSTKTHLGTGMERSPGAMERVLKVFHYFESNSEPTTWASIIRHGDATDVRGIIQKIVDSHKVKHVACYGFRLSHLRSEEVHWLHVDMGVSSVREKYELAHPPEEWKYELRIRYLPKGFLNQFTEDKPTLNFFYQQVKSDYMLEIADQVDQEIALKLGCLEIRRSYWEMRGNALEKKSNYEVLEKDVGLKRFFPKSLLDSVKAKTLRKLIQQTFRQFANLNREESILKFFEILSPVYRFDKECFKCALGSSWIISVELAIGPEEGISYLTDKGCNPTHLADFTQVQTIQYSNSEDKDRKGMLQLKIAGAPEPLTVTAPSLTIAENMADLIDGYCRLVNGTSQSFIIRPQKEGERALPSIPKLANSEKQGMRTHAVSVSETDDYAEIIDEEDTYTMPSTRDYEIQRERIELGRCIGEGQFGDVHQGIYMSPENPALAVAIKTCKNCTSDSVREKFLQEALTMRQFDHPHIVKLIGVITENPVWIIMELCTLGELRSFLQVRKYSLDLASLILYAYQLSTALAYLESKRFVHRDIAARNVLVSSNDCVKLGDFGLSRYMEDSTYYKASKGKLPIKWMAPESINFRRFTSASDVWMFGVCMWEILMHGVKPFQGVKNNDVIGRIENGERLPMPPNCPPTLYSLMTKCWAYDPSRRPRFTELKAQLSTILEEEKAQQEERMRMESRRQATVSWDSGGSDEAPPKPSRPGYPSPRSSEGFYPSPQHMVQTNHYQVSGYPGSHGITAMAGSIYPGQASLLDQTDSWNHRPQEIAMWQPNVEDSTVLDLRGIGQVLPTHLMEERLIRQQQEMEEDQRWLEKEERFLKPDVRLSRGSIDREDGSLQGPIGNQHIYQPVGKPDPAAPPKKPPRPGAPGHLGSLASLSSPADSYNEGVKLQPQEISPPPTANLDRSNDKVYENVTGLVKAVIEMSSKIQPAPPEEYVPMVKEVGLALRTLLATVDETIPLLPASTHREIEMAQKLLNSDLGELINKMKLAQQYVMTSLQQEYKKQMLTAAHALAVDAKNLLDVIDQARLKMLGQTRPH
Torsin-1A (Homo sapiens), sequence (O14656 whole entry, looked up): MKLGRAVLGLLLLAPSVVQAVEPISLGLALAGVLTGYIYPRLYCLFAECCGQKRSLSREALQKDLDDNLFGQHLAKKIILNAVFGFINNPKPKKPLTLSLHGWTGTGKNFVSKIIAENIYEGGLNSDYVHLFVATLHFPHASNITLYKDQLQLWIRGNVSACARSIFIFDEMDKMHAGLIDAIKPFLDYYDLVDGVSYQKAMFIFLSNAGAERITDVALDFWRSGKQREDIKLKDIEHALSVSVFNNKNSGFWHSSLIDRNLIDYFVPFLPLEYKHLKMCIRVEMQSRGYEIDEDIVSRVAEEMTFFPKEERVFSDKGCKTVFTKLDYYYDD
Luciferin 4-monooxygenase (Photinus pyralis), sequence (P08659 whole entry, looked up): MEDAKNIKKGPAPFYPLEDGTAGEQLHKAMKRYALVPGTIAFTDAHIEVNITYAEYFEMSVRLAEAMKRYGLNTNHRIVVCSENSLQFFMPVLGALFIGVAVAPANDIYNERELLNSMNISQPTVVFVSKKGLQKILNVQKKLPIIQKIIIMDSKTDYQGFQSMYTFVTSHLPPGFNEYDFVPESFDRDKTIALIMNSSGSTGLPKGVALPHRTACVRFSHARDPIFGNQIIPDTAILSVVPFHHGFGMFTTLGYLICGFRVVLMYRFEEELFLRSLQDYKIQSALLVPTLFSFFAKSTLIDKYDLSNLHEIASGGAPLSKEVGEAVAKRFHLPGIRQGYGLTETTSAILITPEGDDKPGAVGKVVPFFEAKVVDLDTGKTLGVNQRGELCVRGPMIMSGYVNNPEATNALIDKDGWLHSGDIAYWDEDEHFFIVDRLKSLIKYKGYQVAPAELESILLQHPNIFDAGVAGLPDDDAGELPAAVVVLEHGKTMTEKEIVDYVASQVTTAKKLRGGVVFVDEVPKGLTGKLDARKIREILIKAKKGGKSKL
Streptavidin (Streptomyces avidinii), sequence (P22629 whole entry, looked up): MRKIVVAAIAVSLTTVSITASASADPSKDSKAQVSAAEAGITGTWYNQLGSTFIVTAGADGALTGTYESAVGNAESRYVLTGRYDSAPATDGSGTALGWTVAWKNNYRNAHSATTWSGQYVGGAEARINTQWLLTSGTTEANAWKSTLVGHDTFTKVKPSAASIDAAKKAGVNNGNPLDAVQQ
Follistatin (Homo sapiens), sequence (P19883 whole entry, looked up): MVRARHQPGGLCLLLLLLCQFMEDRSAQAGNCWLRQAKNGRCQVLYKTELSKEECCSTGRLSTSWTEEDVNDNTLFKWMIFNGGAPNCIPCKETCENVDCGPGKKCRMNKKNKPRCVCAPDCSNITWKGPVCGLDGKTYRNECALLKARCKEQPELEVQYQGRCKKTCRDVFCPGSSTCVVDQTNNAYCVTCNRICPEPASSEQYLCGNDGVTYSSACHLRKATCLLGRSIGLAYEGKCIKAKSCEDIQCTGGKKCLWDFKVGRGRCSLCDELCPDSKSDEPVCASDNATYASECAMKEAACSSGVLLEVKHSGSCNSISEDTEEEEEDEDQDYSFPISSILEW
Fibroblast growth factor 2 (Homo sapiens), sequence (P09038 whole entry, looked up): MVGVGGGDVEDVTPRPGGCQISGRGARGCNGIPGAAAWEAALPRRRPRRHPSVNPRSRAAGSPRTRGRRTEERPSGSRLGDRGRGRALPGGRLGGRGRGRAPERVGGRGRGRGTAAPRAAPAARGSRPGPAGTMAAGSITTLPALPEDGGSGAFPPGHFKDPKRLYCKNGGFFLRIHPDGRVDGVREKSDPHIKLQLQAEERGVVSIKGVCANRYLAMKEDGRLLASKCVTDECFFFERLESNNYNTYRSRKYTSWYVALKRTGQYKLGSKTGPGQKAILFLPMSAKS

Row | SMILES | composite z-score [1] | composite z-score [2] | composite z-score [3] | composite z-score [4] | composite z-score [5] | composite z-score [6] | z-score [7] | composite z-score (Lefty1) | composite z-score [8] | z-score [9] | composite z-score [10] | z-score [11] | z-score [12] | z-score [13] | z-score [14] | composite z-score [15] | composite z-score [16] | composite z-score (Torsin-1A (Homo sapiens) [17]) | composite z-score (Torsin-1A (Homo sapiens) [18]) | composite z-score [19]
1 | O=c1cccc(-c2ccco2)o1 | 0.645 | 0.471 | 0.082 | 0.476 | 1.3 | 0.879 | -0.262 | 1.02 | 0.138 | 0.405 (inactive) | 0.302 | -0.768 (inactive) | 0.329 (inactive) | -0.518 (inactive) | 0.57 (inactive) | 0.721 | 0.0091 | 0.444 | 0.066 | 2.07
2 | O=C1C[C@@](C(=O)NCc2ccccc2)(c2ccc([N+](=O)[O-])cc2)[C@@H](c2ccc(CO)cc2I)N1CC12CC3CC(CC(C3)C1)C2 | 0.579 | 0.976 | 0.121 | 0.846 | 1.41 | 1.54 | -1.36 | 1.52 | 1.07 | 1.34 (inactive) | 0.77 | -5.74 (inactive) | -1.67 (inactive) | -0.709 (inactive) | -0.038 (inactive) | 0.0117 | -0.246 | 0.585 | 0.825 | 2.06
3 | CC(C)C[C@@H]1NC(=O)CNC(=O)[C@@]23C(=O)N[C@@H](Cc4ccccc4)C2[C@H](C)[C@@]2(C)O[C@H]2C3/C=C/C/C=C\CNC1=O (stereo not given in full) | 0.678 | 0.331 | -0.183 | 0.949 | 1.08 | 0.759 | 0.036 | 1.07 | -0.0197 | -0.14 (inactive) | 0.184 | 0.0431 (inactive) | -0.826 (inactive) | -0.417 (inactive) | 0.297 (inactive) | -0.0691 | -0.0494 | 1.09 | -0.134 | 1.5
4 | CN(C)C(=O)[C@@]1(Cc2ccccc2N=[N+]=[N-])N=C(c2ccc(OCCCO)cc2)O[C@H]1c1ccccc1 | 1.78 | 1.25 | 0.235 | 0.992 | 1.15 | 1.37 | -0.238 | -0.442 | 1.22 | -2.17 (inactive) | 0.797 | -4.41 (inactive) | -1.63 (inactive) | 0.872 (inactive) | 0.361 (inactive) | 1.84 | 0.841 | 0.106 | 0.401 | -0.361
5 | Cc1ccc(N2C(=O)c3ccccc3[C@](C)(C(=O)NCc3ccccc3)[C@@H]2c2ccc(CO)cc2)nc1 | 2.31 | -0.27 | 0.771 | -0.887 | 1.31 | 0.464 | -0.425 | -0.0828 | 0.0023 | -1.1 (inactive) | 0.135 | -2.21 (inactive) | 0.493 (inactive) | 0.351 (inactive) | -1.32 (inactive) | 0.0831 | 0.0561 | 0.197 | 0.185 | 0.547
6 | COc1ccc([Si](C)(C)[C@H]2[C@H](CC(=O)N3CCC[C@H]3CO)O[C@@]3(C(=O)N(Cc4ccc(N5CCC5=O)cc4)c4ccccc43)[C@@H]2C)cc1 | 1.54 | 1.19 | 0.559 | 0.898 | 1.35 | 1.73 | 1.51 | 1.56 | 0.211 | -0.509 (inactive) | 0.699 | -5.51 (inactive) | 0.0292 (inactive) | 0.18 (inactive) | -0.404 (inactive) | 0.39 | -0.0523 | 1.1 | 0.43 | 1.77
7 | CCc1cccc(NC(=O)O[C@H]2[C@H](OC(=O)Nc3ccccc3)[C@H](OC(=O)Nc3ccccc3)[C@@H](OC)O[C@@H]2CO)c1 | 1.14 | 1.26 | 1.53 | 0.571 | 1.16 | 0.216 | -1.55 | 0.0478 | 0.751 | 0.234 (inactive) | 0.428 | -6.02 (inactive) | -0.0223 (inactive) | 1.03 (inactive) | -1.2 (inactive) | 1.03 | 0.212 | -0.417 | 0.778 | 0.0653
8 | CC(C)[C@H]1NC(=O)[C@@]23C(=O)N[C@@H](Cc4ccccc4)C2[C@H](C)[C@@]2(C)O[C@H]2C3/C=C/C/C=C\CNC(=O)[C@H](Cc2ccccc2)NC1=O (stereo not given in full) | 0.591 | 0.973 | 0.117 | 0.982 | 1.31 | 1.42 | -0.182 | 1.57 | 0.489 | -0.894 (inactive) | 0.566 | -2.56 (inactive) | 1.12 (inactive) | 1.57 (inactive) | -0.513 (inactive) | 0.852 | 0.0528 | 1.3 | 0.629 | 1.96
9 | COc1ccc(CCNC(=O)[C@@]2(Cc3ccccc3I)c3ccccc3C(=O)N(Cc3ccccc3Cl)[C@H]2c2ccc(CO)cc2)cc1 | 0.0199 | 0.899 | 0.196 | 0.0632 | 0.0376 | 0.0031 | 0.311 | -0.321 | 0.0638 | -0.0513 (inactive) | 0.0402 | -2.74 (inactive) | -0.144 (inactive) | 0.0387 (inactive) | 0.752 (inactive) | -0.555 | 0.502 | -0.36 | 0.397 | 0.527
10 | COCCCNC(=O)[C@@]1(c2ccc([N+](=O)[O-])cc2)CC(=O)N(CC23CC4CC(CC(C4)C2)C3)[C@@H]1c1ccc(CO)cc1I | 1.77 | 0.892 | 0.0865 | 0.705 | 1.16 | 0.614 | -0.189 | -0.122 | 0.47 | 0.482 (inactive) | 0.582 | -5.26 (inactive) | 0.142 (inactive) | -0.825 (inactive) | 0.372 (inactive) | -0.414 | 0.0906 | 0.676 | 0.0661 | 0.636
